Test results: the supplement of paper PMC11732987, “Enantioselective OTUD7B fragment discovery through chemoproteomics screening and high-throughput optimisation” (Communications Chemistry, 2025)

Key:
Experiment in all cases: log2 ratio of Biotin-Ahx-Ub-VS probe labelling (compound/DMSO); higher = less target engagement, active = hit call of the paper (q ≤ 0.05, log2 ratio ≤ -1)
Details in all cases: treatment time: 3 h
[1] = compound: CCC1N(CCc2sccc12)C(=O)CCl
How it was run: (§1)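 For activity-based profiling, 495 µg portions of HEK293T lysate in Tris/CHAPS/IGEPAL buffer with protease inhibitors were treated in triplicate with compound at 50 or 200 µM or with DMSO for 3 h. A 1 h incubation with Biotin-Ahx-Ub-VS (0.5 µM final) followed, then NeutrAvidin enrichment, LysC and trypsin digestion and diaPASEF LC-MS/MS. The compound/DMSO base-two log ratios were averaged from median-normalised label-free quantities using an unpaired t-test. Proteins needed at least 2 unique peptides to be included.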

[2] = compound: CN1c2ccccc2C(CS1(=O)=O)NC(=O)CCl
How it was run: as §1

[3] = compound: Cl.ClCC(=O)N1CCc2ncncc2C1
How it was run: as §1

[4] = compound: Cl.Cn1ncc2C(CCCc12)NC(=O)CCl
How it was run: as §1

[5] = compound: ClCC(=O)NC1CCOc2ccccc12
How it was run: as §1

[6] = compound: ClCC(=O)NC1CCCc2ccccc12
How it was run: (§2)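 Values are average ratios of compound to vehicle from an unpaired t-test, limited to proteins with at least two unique peptides. HEK293T lysate (495 µg per sample, in Tris/CHAPS/IGEPAL buffer with protease inhibitors) was exposed in triplicate to a concentration series of compound or to vehicle for 3 h, then to Biotin-Ahx-Ub-VS at 0.5 µM final for 1 h. Labelled deubiquitinases were enriched on NeutrAvidin, digested with LysC and trypsin, and analysed by diaPASEF LC-MS/MS. Ratios are given on a log2 scale from Spectronaut label-free protein quantities normalised to the global median.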

[7] = compound: ClCC(=O)N[C@@H]1CCCc2ccccc12
How it was run: as §2

[8] = compound: ClCC(=O)N[C@H]1CCCc2ccccc12
How it was run: as §2

[9] = compound: CCC1N(CCc2cc(OC)c(Cl)cc12)C(=O)CCl
How it was run: as §1

[10] = compound: CCCC1N(CCc2cc(OC)c(OC)cc12)C(=O)CCl
How it was run: as §1

Measured: log2 ratio of Biotin-Ahx-Ub-VS probe labelling

USP16 (UniProt Q9Y5T5)
Chain of UniProt Q9Y5T5 (Q9Y5T5 whole entry, looked up): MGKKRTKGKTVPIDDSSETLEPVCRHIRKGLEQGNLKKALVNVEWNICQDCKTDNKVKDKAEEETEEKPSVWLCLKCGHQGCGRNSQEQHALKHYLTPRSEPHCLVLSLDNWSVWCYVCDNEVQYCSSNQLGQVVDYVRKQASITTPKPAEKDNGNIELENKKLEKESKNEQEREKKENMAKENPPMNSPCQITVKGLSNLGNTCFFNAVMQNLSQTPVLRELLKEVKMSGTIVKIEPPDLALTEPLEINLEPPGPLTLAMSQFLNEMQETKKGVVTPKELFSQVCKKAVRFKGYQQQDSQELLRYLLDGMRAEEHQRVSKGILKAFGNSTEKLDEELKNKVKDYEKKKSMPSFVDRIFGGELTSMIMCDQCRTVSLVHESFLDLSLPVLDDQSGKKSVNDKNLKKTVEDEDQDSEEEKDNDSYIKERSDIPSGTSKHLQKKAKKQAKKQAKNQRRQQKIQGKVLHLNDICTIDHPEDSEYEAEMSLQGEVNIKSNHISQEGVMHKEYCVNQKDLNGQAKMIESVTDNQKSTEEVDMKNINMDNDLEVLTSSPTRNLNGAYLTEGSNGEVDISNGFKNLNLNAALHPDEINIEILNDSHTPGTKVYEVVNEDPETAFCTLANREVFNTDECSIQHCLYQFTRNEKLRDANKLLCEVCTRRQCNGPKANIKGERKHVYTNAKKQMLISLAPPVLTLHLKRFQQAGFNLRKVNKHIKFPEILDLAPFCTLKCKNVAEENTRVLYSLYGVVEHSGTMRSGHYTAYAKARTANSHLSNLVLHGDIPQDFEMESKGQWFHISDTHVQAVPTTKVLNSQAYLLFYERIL
inactive: [1]; compound concentration: 50uM -0.0823 | [1]; compound concentration: 200uM -0.556 | [2]; compound concentration: 50uM -0.113 | [2]; compound concentration: 200uM -0.275 | [3]; compound concentration: 50uM 0.0401 | [3]; compound concentration: 200uM -0.748 | [4]; compound concentration: 50uM -0.209 | [4]; compound concentration: 200uM -0.00919 | [5]; compound concentration: 50uM -0.0288 | [5]; compound concentration: 200uM -0.558 | [6]; compound concentration: 0.78uM -0.182 | [6]; compound concentration: 1.56uM -0.165 | [6]; compound concentration: 3.13uM -0.0224 | [6]; compound concentration: 6.25uM -0.111 | [6]; compound concentration: 12.5uM -0.299 | [6]; compound concentration: 25uM -0.0714 | [6]; compound concentration: 50uM -0.0894 | [6]; compound concentration: 100uM -0.233 | [6]; compound concentration: 200uM -0.491 | [7]; compound concentration: 0.78uM -0.0997 | [7]; compound concentration: 1.56uM -0.0515 | [7]; compound concentration: 3.13uM -0.248 | [7]; compound concentration: 6.25uM -0.0769 | [7]; compound concentration: 12.5uM -0.00208 | [7]; compound concentration: 25uM -0.0915 | [7]; compound concentration: 50uM -0.387 | [7]; compound concentration: 100uM -0.167 | [7]; compound concentration: 200uM -0.479 | [8]; compound concentration: 0.78uM -0.177 | [8]; compound concentration: 1.56uM -0.318 | [8]; compound concentration: 3.13uM 0.0709 | [8]; compound concentration: 6.25uM -0.00683 | [8]; compound concentration: 12.5uM -0.0549 | [8]; compound concentration: 25uM 0.0133 | [8]; compound concentration: 50uM 0.0578 | [8]; compound concentration: 100uM -0.181 | [8]; compound concentration: 200uM -0.253 | [9]; compound concentration: 50uM -0.285 | [9]; compound concentration: 200uM -0.652 | [10]; compound concentration: 50uM -0.265 | [10]; compound concentration: 200uM -0.972

UCHL5 (UniProt Q9Y5K5)
Chain of UniProt Q9Y5K5 (Q9Y5K5 whole entry): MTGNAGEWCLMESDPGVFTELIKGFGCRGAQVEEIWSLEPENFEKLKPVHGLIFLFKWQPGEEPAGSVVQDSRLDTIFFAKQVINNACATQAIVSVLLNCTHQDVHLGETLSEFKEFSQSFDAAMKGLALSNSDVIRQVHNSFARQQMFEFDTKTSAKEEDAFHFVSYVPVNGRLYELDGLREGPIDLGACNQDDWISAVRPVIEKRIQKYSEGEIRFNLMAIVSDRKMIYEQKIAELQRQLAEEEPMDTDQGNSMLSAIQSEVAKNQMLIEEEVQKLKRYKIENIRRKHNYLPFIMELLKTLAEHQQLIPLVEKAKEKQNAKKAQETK
inactive: [1]; compound concentration: 50uM -0.261 | [1]; compound concentration: 200uM -0.413 | [2]; compound concentration: 50uM -0.312 | [2]; compound concentration: 200uM -0.412 | [3]; compound concentration: 50uM -0.053 | [3]; compound concentration: 200uM -0.389 | [4]; compound concentration: 50uM 0.0591 | [4]; compound concentration: 200uM -0.0343 | [5]; compound concentration: 50uM -0.0586 | [5]; compound concentration: 200uM -0.0877 | [6]; compound concentration: 0.78uM -0.151 | [6]; compound concentration: 1.56uM -0.0693 | [6]; compound concentration: 3.13uM -0.187 | [6]; compound concentration: 6.25uM -0.075 | [6]; compound concentration: 12.5uM -0.156 | [6]; compound concentration: 25uM -0.346 | [6]; compound concentration: 50uM -0.111 | [6]; compound concentration: 100uM -0.166 | [6]; compound concentration: 200uM -0.211 | [7]; compound concentration: 0.78uM -0.425 | [7]; compound concentration: 1.56uM -0.183 | [7]; compound concentration: 3.13uM -0.22 | [7]; compound concentration: 6.25uM -0.255 | [7]; compound concentration: 12.5uM -0.281 | [7]; compound concentration: 25uM -0.176 | [7]; compound concentration: 50uM -0.209 | [7]; compound concentration: 100uM -0.17 | [7]; compound concentration: 200uM -0.35 | [8]; compound concentration: 0.78uM -0.162 | [8]; compound concentration: 1.56uM -0.217 | [8]; compound concentration: 3.13uM -0.188 | [8]; compound concentration: 6.25uM 0.0176 | [8]; compound concentration: 12.5uM -0.23 | [8]; compound concentration: 25uM -0.161 | [8]; compound concentration: 50uM -0.0913 | [8]; compound concentration: 100uM -0.178 | [8]; compound concentration: 200uM -0.266 | [9]; compound concentration: 50uM -0.0479 | [9]; compound concentration: 200uM -0.725 | [10]; compound concentration: 50uM -0.464 | [10]; compound concentration: 200uM -0.644
